Measured values reported in PMC4336329 (PLoS ONE, 2015).
In all, about 310,000 compounds went through this assay and about 14,000 (4.5%) showed an effect of 50% or more. The effect is printed as a negative number. This excerpt belongs to a sample that is enriched for strong results.

molecular target: human ether-à-go-go-related gene (hERG) potassium channel (human, UniProt Q12809); assay: primary screen, population patch clamp on CHO cells stably expressing hERG; higher = less effect of the substance
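Also: peak tail current of the secondary pulse compared with the same well before compound.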

human ether-à-go-go-related gene (hERG) potassium channel, sequence (Q12809 whole entry, looked up): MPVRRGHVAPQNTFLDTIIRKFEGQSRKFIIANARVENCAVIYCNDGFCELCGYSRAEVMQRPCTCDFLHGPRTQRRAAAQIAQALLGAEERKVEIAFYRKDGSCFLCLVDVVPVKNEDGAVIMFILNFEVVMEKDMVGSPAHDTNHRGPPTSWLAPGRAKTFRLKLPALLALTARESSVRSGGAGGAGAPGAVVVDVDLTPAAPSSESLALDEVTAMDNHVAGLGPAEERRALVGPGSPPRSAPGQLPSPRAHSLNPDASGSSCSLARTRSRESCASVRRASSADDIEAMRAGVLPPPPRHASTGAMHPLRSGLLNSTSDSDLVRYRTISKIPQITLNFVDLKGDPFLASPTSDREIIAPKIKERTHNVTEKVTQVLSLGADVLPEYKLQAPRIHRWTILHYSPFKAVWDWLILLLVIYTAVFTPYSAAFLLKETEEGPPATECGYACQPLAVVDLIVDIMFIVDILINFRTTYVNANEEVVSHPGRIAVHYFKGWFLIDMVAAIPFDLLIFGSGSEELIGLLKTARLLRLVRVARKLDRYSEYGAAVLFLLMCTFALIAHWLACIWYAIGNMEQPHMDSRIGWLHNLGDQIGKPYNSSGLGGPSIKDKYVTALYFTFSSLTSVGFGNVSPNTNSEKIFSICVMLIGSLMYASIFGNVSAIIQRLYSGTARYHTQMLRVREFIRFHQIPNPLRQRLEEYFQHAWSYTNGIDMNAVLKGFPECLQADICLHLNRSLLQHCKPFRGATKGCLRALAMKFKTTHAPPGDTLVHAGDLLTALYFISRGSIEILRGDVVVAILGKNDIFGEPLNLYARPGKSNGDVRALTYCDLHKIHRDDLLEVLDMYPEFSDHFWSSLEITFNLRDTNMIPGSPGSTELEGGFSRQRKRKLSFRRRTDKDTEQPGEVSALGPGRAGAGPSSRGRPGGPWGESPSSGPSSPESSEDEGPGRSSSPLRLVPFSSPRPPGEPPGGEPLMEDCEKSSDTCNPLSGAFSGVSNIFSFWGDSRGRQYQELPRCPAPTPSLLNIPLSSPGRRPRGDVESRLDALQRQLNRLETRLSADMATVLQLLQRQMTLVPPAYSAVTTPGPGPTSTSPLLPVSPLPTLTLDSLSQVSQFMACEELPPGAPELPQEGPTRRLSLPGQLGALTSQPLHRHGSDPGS

Structure (SMILES) | hERG current change (%, negative = inhibition) at 10uM
CCN(c1ccccc1)S(=O)(=O)c1ccc(Cl)c(NC(=O)COC(=O)c2ccc(O)cc2)c1 | 6.44%
Cn1c(=O)c2c(nc(-n3ccnc3)n2Cc2ccc([N+](=O)[O-])cc2)n(C)c1=O | -43.7%
CCOC(=O)CC(C)(C)/C(C)=N/Nc1ccc([N+](=O)[O-])cc1[N+](=O)[O-] | -24.5%
COc1cc(OC)c(OC)cc1CNCCc1ccc2c(c1)OCO2.O=C(O)C(=O)O | -8.77%
CCOC(=O)c1[nH]cnc1C(=O)N[C@@H](C)c1ccccc1 | -5.33%
COc1ccc(C2CC(c3cccs3)=NN2C(=O)CSc2nc(=O)n3ccc(C)cc3n2)cc1 (stereo not drawn) | -65.4%
Cc1cc(=O)oc2c3c(cc(OCC(=O)NCC(=O)O)c12)OC(C)(C)CC3 | 19%
O=C(C1CCN(c2ncnc3c2nc2n3CCCCC2)CC1)N1CCN(c2ccc(F)cc2)CC1 | -51.5%
O=C(NCc1cccnc1)c1ccc(-c2cc3ccccc3oc2=O)cc1 | 4.65%
Cl.O=C(O)C1CCN(Cc2ccccn2)CC1 | 16.2%
Cc1cccc(C(=O)N2CCCC(CCC(=O)N3CCN(c4ccccn4)CC3)C2)c1 (stereo not drawn) | -74.5%
O=C(O)CNC(=O)c1nc(-c2ccccc2)n(-c2ccccc2)n1 | 22.9%
O=C(OCn1ncc(Br)c(Br)c1=O)c1c(F)cccc1F | 14.9%
CC1(C)CC(=O)c2cc(OCC(=O)NCCN3CCOCC3)ccc2O1 | 22.7%
CCOc1ccc(-c2cc(C(=O)NN3CCN(C)CC3)c3cc(Cl)ccc3n2)cc1 | 22.5%
CC(=O)Nc1ccc(/C=N/N2C(=O)NC(C)(c3ccc(OC(F)F)cc3)C2=O)cc1 (stereo not drawn) | -10.5%
Cc1ccc(S(=O)(=O)Cc2ccc(C(=O)N3CCCCCC3)o2)cc1 | -15.4%
C=CCn1c(C)nnc1SCC(=O)Nc1nccs1 | 16.6%
COc1ccc(-c2cc(C(F)F)n3ncc(C(=O)N4CCN(C(=O)c5ccco5)CC4)c3n2)cc1 | -34.8%
Cc1ccc(S(=O)(=O)N2[C@@H](c3cccc(Cl)c3)C(C(=O)O)=CC[C@H]2c2cccs2)cc1 | 13.7%
CC(C)N1CCN(Cc2cccc(-n3cccn3)c2)CC1CCO (stereo not drawn) | -12.3%
COc1cc(C(C)=O)ccc1OCC(=O)Nc1ccc(Cl)c(S(=O)(=O)N2CCOCC2)c1 | -66.7%

Structure (SMILES) | hERG current change (%, negative = inhibition) at 10uM
O=C(c1cccs1)N1CCN(c2nc3ccc([N+](=O)[O-])cc3s2)CC1 | -7.47%
Cc1c(C(=O)Nc2c(C)n(C)n(-c3ccccc3)c2=O)oc2ccc(Cl)cc12 | -51.3%
O=S(=O)(Cc1ccccc1)NCCc1cccc(Cl)c1 | -5.57%
O=C(N/N=C/c1cn(-c2ccccc2)nc1-c1cccnc1)c1ccccc1 | -60.7%
Cc1ccccc1-c1nc2cc(NC(=O)C3CC3)ccc2o1 | 7.97%
COCCCN(Cc1ccco1)C(=O)Cn1ncc2c(=O)oc3ccc(C)cc3c21 | -49.6%
COCCn1c(SCCCC(=O)c2ccc(Br)cc2)nnc1-c1ccncc1 | -60.7%
COc1cc(C(=O)N2CCN(c3ncnc4sc(C)c(C)c34)CC2)cc(OC)c1OC | -47.2%
CC(=O)Nc1ccc(C(=O)NCCN2CCOCC2)cc1 | 15.8%
Cc1nc(Cc2nnc(SCC(=O)N(C)c3ccccc3)o2)cs1 | 15.9%
CCCCCCCCN[C@H](C)[C@@H](O)c1ccc(SC(C)C)cc1 | -67.4%
CCCN(CC(=O)Nc1ccccc1C)C(=O)c1ccc(N2CCOCC2)c([N+](=O)[O-])c1 | -70.3%
Cc1cccc(N2CC(O)(c3cccs3)[N+]3=C2CCCC3)c1.[Br-] (stereo not drawn) | -12.3%
O=C(CN(c1ccccc1)S(=O)(=O)c1ccc(Cl)cc1)Nc1ccccc1C(=O)N1CCCC1 | -54.2%
COC(=O)c1ccc(C[n+]2ccccc2)cc1.[Br-] | 17.3%
COc1ccc2c(=O)c3c(=O)n(-c4ccc(C)cc4)c(-c4ccccc4)nc3oc2c1 | 6.84%
COc1cc(-c2cc(C(=O)Nc3ccc(S(N)(=O)=O)cc3)c3ccccc3n2)cc(OC)c1OC | 29.2%
CCOC(=O)C1CCN(Cc2ccc(Cl)c(Cl)c2)CC1 | -5.6%
Cc1ccc(-n2c(SCC(N)=O)nnc2-c2ccc(S(=O)(=O)N3CCCCC3)cc2)c(C)c1 | -52.7%
COc1cccc(Cn2nnc(C(=O)Nc3cc(C)ccc3OC)c2N)c1 | 8.11%
CC1CCN(CCn2c(=S)[nH]c3cc4c(cc3c2=O)OCO4)CC1 | -27.4%
COC(=O)c1ccc(/C=C2\Oc3ccccc3NC2=O)cc1 | 15.5%

Structure (SMILES) | hERG current change (%, negative = inhibition) at 10uM
CC(=O)C1=C(O)C(=O)N(c2ccc(S(=O)(=O)Nc3nccs3)cc2)C1c1ccc([N+](=O)[O-])cc1 (stereo not drawn) | 10.6%
Cc1c(CC(=O)NCCCCCC(=O)O)c(=O)oc2cc3c(cc12)CCC(C)(C)O3 | 9.83%
Cc1ccccc1C(=O)NCC(=O)NCC1(N2CCOCC2)CCCCC1 | -25.7%
O=S(=O)(Nc1cc(F)ccc1F)c1cccc2nsnc12 | 11.6%
Cc1ccc(C(C2=C(O)CC(C)(C)CC2=O)C2C(=O)CC(C)(C)CC2=O)s1 (stereo not drawn) | 14.9%
COc1ccc(/C=N/Nc2nc(-c3cccnc3)nc3ccccc23)cc1OC | -22.2%
CC(C)(C)c1ccc(/C=N/NC(=O)C[n+]2ccccc2)cc1.[Cl-] | 26%
COC(=O)c1sc2nc(N)c(C#N)cc2c1N | 31.1%
Cn1cc(CC(=O)N2CCN(c3ccccc3F)CC2)c2ccccc21 | -9.66%
O=C(NCCC(=O)N1CCC2(CC1)NCCc1[nH]cnc12)c1cccc(Br)c1 | 1.5%
O=C(Nc1ccc(Cl)c(Cl)c1)c1cccnc1 | -2.86%
CC(C)=CC(=O)N1CCCC(N2CCN(c3ccccc3C)CC2)C1 (stereo not drawn) | -16%
NS(=O)(=O)c1ccc(NC(=O)COC(=O)CSc2n[nH]c(-c3ccccc3)n2)cc1 | 12%
CCN(Cc1ccccc1)C(=O)CN1C(=O)COc2ccc(S(=O)(=O)N3CCCCCC3)cc21 | -8.9%
O=C(NC1CCCCC1)c1n[nH]c2c1CCCCC2 | 2.43%
COc1ccc(CNCCC(c2ccc(OC(C)C)cc2)c2ccccc2OC)cc1 (stereo not drawn) | -66.1%
CCc1nc(SCc2cccnc2)c2c(=O)n(C)c(=O)n(C)c2n1 | -10.7%
O=C(NCc1ccccc1)c1cccc(OCC(=O)N2CCN(C(=O)c3ccco3)CC2)c1 | -41.1%
COc1ccc(NC(=O)C(Sc2nnc3ccccn23)c2ccccc2)cc1Cl (stereo not drawn) | -1.62%
CCCOc1ccc(N2C(=O)CC(NCc3cccs3)C2=O)cc1 (stereo not drawn) | -18.6%
COc1ccccc1N(C)S(=O)(=O)c1ccc(C(=O)Nc2ccncc2)cc1 | -28.6%
Cc1cc(=O)oc2cc(OCC(=O)NC3CC(C)(C)NC(C)(C)C3)ccc12 | -34.2%

Structure (SMILES) | hERG current change (%, negative = inhibition) at 10uM
Cc1ccc(C)c(CN2CCC(CNC(=O)CCc3nnc4ccc(N5CCCCC5)nn34)CC2)c1 | -30.3%
CC(=O)Nc1ccc(C(=O)CSc2ncn(-c3ccccc3)n2)cc1 | 5.72%
COc1ccccc1C1c2ccc3ccccc3c2Oc2ncn(CCN(C)C)c(=N)c21 (stereo not drawn) | -61.8%
O=P(O)(Oc1ccccc1)OC(c1ccccc1)C(F)(F)C(F)(F)F (stereo not drawn) | 27.3%
CC(C)CCC(O)(CCC(C)C)C(=O)NNc1ccccc1 | -0.649%
CCCCn1c(C)csc1=Nc1cccnc1 | -2.02%
O=C(Nc1ccccc1N1CCOCC1)c1ccc(Br)o1 | 1.26%
COc1ccc(CN2CCC(N(CCc3ccccc3)Cc3ccccc3)CC2)c(OC)c1.O=C(O)C(=O)O | -74.5%
O=C(N/N=C/c1cccs1)C1CC(=O)N(c2ccccc2)C1 (stereo not drawn) | -8.24%
Fc1cccc(-c2cc3nc4c(c(N5CCOCC5)n3n2)CCCC4)c1 | -24.1%
Clc1ccc(-c2nnc(SCc3cn4ccsc4n3)n2CC2CCCO2)cc1 (stereo not drawn) | -29.2%
Cc1c(CC(=O)NCCCC(=O)O)c(=O)oc2cc3c(cc12)CCC(C)(C)O3 | -64.5%
O=C(CCC(=O)N1CCN(S(=O)(=O)c2ccc(Cl)cc2)CC1)NCc1ccccc1 | -14.8%
O=C(CCCCCCN1C(=O)c2ccccc2C1=O)N1CCC(c2ccccc2)C1 (stereo not drawn) | -39.7%
Cc1cc(C)n2cc(CSc3nnnn3-c3ccccc3C)nc2n1 | -58.3%
O=C(C1=C[C@H](c2ccc3c(c2)OCO3)C[C@H](OCCCCO)O1)N1CCN(Cc2ccccc2)CC1 | -62.8%
COc1ccc(CN2CCOCCOCCOCC2)cc1 | -58.3%
O=c1ccc(Cl)cn1Cc1ccccc1F | 5.34%
CCCS(=O)(=O)N1CCC(C(=O)NCCN2CCC(Cc3ccccc3)CC2)CC1 | -57.6%
CCOc1ccccc1CN1CCC(CO)(CCOc2ccccc2)CC1 | -80.2%
Cc1cc(NC(=O)C2CCCN2C(=O)Nc2cccc(Cl)c2)ccc1-n1cnnn1 (stereo not drawn) | -48.3%
